The text below walks through data of PubChem BioAssay AID602357 (National Center for Advancing Translational Sciences (NCATS), 2012).

Records with an inconclusive call do not appear. The source made the active and inactive calls. Calls follow the shape of the dose curve; as a rule, active = well fitted inhibition curve with a large enough effect; inconclusive = small, poorly fitted or top-dose-only effect; inactive = no such curve, though single readings can be large or run the other way.

For this test, the target named is Luciferin 4-monooxygenase (Photinus pyralis) (UniProt P08659). The test is described as follows: FLuc inhibitory activity for the follow-up compounds in a biochemical assay with Km concentrations of substrate. The following applies: purified FLuc, Km substrates, luminescence; series mostly up to 57.5 µM. The source says: NCGC Assay Overview: Firefly (Photinus pyralis) luciferase is one of the most commonly used transcriptional reporters. It is considered one of the more dynamically responsive reporters - that is, responsive to changes in reporter transcription - as it requires no post-translational modifications and is enzymatically active directly after protein synthesis (Wood, 1998). With no endogenous expression in mammalian cells and without the requirement of external excitation, it offers very little background signal, thus generally providing excellent signal to background for most assays. Previous profiling work to determine the prevalence of compounds that affect FLuc enzymatic activity (PubChem AID 411) identified that ~3% of the MLSMR library (then at ~72K) inhibited FLuc. […] Of the compounds identified in this profile that inhibited FLuc, 151 compounds were selected for further analysis, in an effort to better understand their mode of inhibiting FLuc. The assay described here confirms the FLuc inhibitory activity of the 151 compounds.
Chain of Luciferin 4-monooxygenase (Photinus pyralis) (P08659 whole entry, looked up): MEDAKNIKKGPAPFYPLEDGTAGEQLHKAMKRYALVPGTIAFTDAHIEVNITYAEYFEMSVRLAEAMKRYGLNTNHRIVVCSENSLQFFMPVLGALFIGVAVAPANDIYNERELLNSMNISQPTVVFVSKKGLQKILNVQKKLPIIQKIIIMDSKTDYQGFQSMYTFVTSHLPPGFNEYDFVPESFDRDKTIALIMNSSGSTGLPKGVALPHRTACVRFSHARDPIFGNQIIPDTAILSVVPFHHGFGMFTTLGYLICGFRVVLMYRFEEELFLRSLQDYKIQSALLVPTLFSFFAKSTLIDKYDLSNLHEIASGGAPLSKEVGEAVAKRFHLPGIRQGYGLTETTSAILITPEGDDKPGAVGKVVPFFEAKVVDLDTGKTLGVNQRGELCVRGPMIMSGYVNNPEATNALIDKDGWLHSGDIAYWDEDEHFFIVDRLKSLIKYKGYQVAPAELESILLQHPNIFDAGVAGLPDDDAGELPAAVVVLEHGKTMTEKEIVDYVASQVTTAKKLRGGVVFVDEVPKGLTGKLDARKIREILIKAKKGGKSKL
NCGC Assay Protocol Summary: Reagents: 50mM Tris acetate, pH 7.5; 10mM Mg acetate; 10uM D-luciferin (Sigma #L9504); 10uM ATP; 0.01% Tween-20; 0.05% BSA; 10nM P. pyralis luciferase (Sigma #L9506) Control compounds used were two known firefly luciferase inhibitors (3-(5-(3-chlorophenyl)-1,2,4-oxadiazol-3-yl)benzoic acid and 5-(2-fluorophenyl)-3-phenyl-1,2,4-oxadiazole), and DMSO. Three microliters containing firefly luciferase substrates in buffer (final concentrations: 50mM Tris acetate, pH 7.5, 10mM Mg acetate, 0.01% Tween-20, 0.05% BSA, 10uM D-luciferin, and 10uM ATP) are dispensed into each well of a Greiner white, solid-bottom 1536-well format plate using a flying reagent dispenser (FRD). These assay plates were then treated with 23nL of compound or DMSO using a Kalypsys pin tool, which allows for delivery of a 12-point intraplate titration of each compound to the assay plate (quantitative HTS), with a final compound concentrations ranging from approximately ~60uM to 0.3nM. One microliter of firefly luciferase in 500mM Tris-acetate buffer was then delivered by FRD to each well for a final enzyme concentration of 10nM. Luciferase activity was then measured using a ViewLux CCD imager (PerkinElmer), with an average exposure time of 2-30 seconds (2X binning, medium/high gain).
For the molecule `COc1ccccc1C(=O)Nc1ccc(C(=O)O)cc1`, the Potency entry is “inactive”.

Take `O=C(Cc1ccccc1)Nc1ccccc1C(=O)Nc1ccc(C(=O)O)cc1`: the Potency result is “inactive”. Regarding `CN(C)S(=O)(=O)c1ccc(C(=O)Nc2ccccc2C(=O)O)cc1`, the Potency is 13 µM (active).

With `COc1ccc2nc(NC(=O)c3cccc(S(=O)(=O)N4CCOCC4)c3)sc2c1`, the Potency was 20.6 µM (active). For `COc1ccc(C(=O)Nc2ccccc2-c2nc3ccccc3s2)c(OC)c1`, the Potency result was “inactive”. As to `Cc1c(NS(C)(=O)=O)cccc1-c1nc2ccccc2s1`, the Potency is 8.19 µM (active). In the case of `COc1ccc(-c2nc3ccccc3s2)cc1O` it was 0.146 µM (active); in that of `COc1ccc2nc(NC(=O)c3nc(S(=O)(=O)Cc4ccc(C)cc4)ncc3Cl)sc2c1`, “inactive”.

Consider `Cc1ccc(S(=O)(=O)N2CCN(C(=O)c3ccccc3-c3nc4ccccc4s3)CC2)c(C)c1`, for which the Potency result is “inactive”. With `Cc1ccc2nc(-c3ccc(NC(=O)CN4CCN(C(=O)c5ccco5)CC4)cc3)sc2c1`, the Potency is 5.8 µM (active).

`O=C(Nc1ccccc1-c1nc2ccccc2s1)c1ccc(Br)o1`: the Potency result was “inactive”. `O=C(O)c1cccc(NC(=O)c2ccc(Cl)c(S(=O)(=O)N3CCCCCC3)c2)c1`: the Potency is 0.058 µM (active).

For `Nc1ccccc1C(=O)Nc1cccc(C(=O)O)c1`, the Potency is 2.06 µM (active).

In the case of `Cc1ccc(C(=O)Nc2cccc(C(=O)O)c2)cc1S(=O)(=O)N1CCCC1`, the Potency was 0.058 µM (active). For `CCc1noc(C)c1C(=O)Nc1nc2ccc(OC)cc2s1`, the Potency is 13 µM (active). As to `CCn1c(C)nc2cc(-c3nc4n(n3)Cc3ccccc3-4)ccc21`, the Potency was 0.0231 µM (active).

Turning to `COc1cc(OC)cc(-c2nc3ccccc3s2)c1`, the Potency was 6.51 µM (active). Take `Cc1ccc(C(=O)Nc2cccc(C(=O)O)c2)cc1S(=O)(=O)N1CCOCC1`: the Potency is 0.291 µM (active).

As to `COc1ccc2nc(NC(=O)c3ccc(S(=O)(=O)N4CCCC(C)C4)cc3)sc2c1` (stereo not given), the Potency result is “inactive”. In the case of `COc1ccc2nc(NC(=O)c3ccco3)sc2c1` it was 1.03 µM (active).

Turning to `COc1ccc2nc(NC(=O)Cc3cccs3)sc2c1`, the Potency is 7.3 µM (active). As for `Cc1ccc(S(=O)(=O)N2CCOCC2)cc1C(=O)Nc1ccccc1C(=O)O`, the Potency entry was “inactive”. In the case of `CCOc1c(Cl)cc(C(=O)Nc2ccccc2C(=O)O)cc1Cl`, the Potency was 18.3 µM (active). Regarding `CN=c1scc(-c2ccccc2F)n1/N=C/c1ccc[nH]1`, the Potency is 0.0461 µM (active). With `O=C(Nc1ccccc1C(=O)O)c1cccc(NC(=O)c2ccc(Br)o2)c1`, the Potency was 23.1 µM (active). In the case of `Nc1ccccc1-c1nc2ccccc2s1` it was 8.19 µM (active); in that of `COc1cccc(OC)c1C(=O)Nc1cccc(C(=O)Nc2cccc(C(=O)O)c2)c1`, 5.8 µM (active). Consider `O=C(Nc1ccccc1C(=O)O)c1cc(S(=O)(=O)Nc2ccccc2)ccc1Cl`, for which the Potency result was “inactive”. For the molecule `CC(C)(C)NC(=O)c1ccccc1-c1nc2ccccc2s1`, the Potency result was “inactive”. Regarding `O=C(O)c1ccc(NC(=O)c2cccc(C(=O)Nc3ccc(C(=O)O)cc3)c2)cc1`, the Potency result was “inactive”. In the case of `O=C(O)c1ccc(NC(=O)c2ccccc2NC(=O)c2cccc(Br)c2)cc1`, the Potency is 14.6 µM (active).

`Cc1c(NC(=O)c2cc(-n3cnnc3)ccc2Cl)cccc1-c1nc2ccccc2s1`: the Potency was 0.58 µM (active).

As to `O=C(Nc1ccccc1C(=O)O)c1cc(S(=O)(=O)NCc2ccccc2)ccc1Cl`, the Potency entry is “inactive”. Turning to `O=C(O)c1cccc(NC(=O)c2cccc(S(=O)(=O)N3CCc4ccccc43)c2)c1`, the Potency was 23.1 µM (active). As to `Cc1c(NC(=O)C(C)(C)C)cccc1-c1nc2ccccc2s1`, the Potency is 3.26 µM (active). Regarding `Nc1ccc2nc(-c3ccc(O)cc3)sc2c1`, the Potency was 0.41 µM (active). For `O=C(Nc1ccccc1C(=O)O)c1ccc(Cl)c(S(=O)(=O)N2CCOCC2)c1`, the Potency is 8.19 µM (active). Turning to `O=S(=O)(c1ccc(-c2nc3ccccc3s2)cc1)N1CCCC1`, the Potency result was “inactive”. Take `O=C(Nc1ccccc1C(=O)O)c1cccc(S(=O)(=O)Nc2ccc(Br)cc2)c1`: the Potency result is “inactive”. As for `O=C(O)c1ccc(NC(=O)c2cccc(NC(=O)c3cccs3)c2)cc1`, the Potency is 9.19 µM (active).
